SENP8 block-1: inhibitors of human SENP8 protease; inhibition, % at 20 µM; Q96LD8; 0.64% of 360,000 active; recombinant SENP8, Nedd8 substrate fluorescence; in the data active = inhibition mostly above about 40%, no sharp cut-off; inactive = mostly below about 27%
SENP6 block: blocks the human protease SENP6; AID 2599; Recombinant SENP6 catalytic domain, aminoluciferin luminescence; inhibition, % at 10 µM; 1.8% of 330,000 active; Q9GZR1;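 active = inhibition above about 50% at the single tested dose, limit read from the data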
Target sequence (Q9GZR1 628-1112 limits assumed): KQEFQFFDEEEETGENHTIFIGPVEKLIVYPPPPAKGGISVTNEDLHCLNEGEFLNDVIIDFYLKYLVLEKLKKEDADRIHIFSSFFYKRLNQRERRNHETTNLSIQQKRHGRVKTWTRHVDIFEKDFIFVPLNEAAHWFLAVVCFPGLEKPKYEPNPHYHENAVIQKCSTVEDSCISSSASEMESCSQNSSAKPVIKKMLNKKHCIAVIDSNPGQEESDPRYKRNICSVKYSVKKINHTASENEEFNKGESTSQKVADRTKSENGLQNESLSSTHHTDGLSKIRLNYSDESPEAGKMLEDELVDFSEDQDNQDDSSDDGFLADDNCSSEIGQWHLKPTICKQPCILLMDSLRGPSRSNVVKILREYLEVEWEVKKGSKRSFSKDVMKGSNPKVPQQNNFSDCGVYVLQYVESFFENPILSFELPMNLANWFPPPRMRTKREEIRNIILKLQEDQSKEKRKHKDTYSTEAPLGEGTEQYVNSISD
C8 TRAIL sens: sensitizes caspase-8 expressing cells to TRAIL; inhibition (viability loss, TRAIL sensitization), % at 10 µM; NB7+C8 cells + TRAIL, ATPlite viability luminescence; 1% of 360,000 active; AID 624354;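 active = compounds causing at least 50% loss of cell viability in the single-dose screen, relative to plate controls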
SENP7 block: blocks the human protease SENP7 | 1.5% of 330,000 active | AID 434973 | inhibition, % at 5 µM | Q9BQF6 | recombinant SENP7, Z-RLRGG-aminoluciferin luminescence, 40 min;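 active = inhibition above about 50% at the single test dose, limit read from the data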
SENP8 block-2: blocks the human protease SENP8; purified SENP8, Z-RLRGG-aminoluciferin cleavage, luminescence; AID 2540; 1.2% of 330,000 active; inhibition, % at 10 µM; Q96LD8; in the data active = inhibition above about 50%
PPC-1+TRAIL kill: kills PPC-1 cancer cells in the presence of TRAIL | PPC-1 cells + TRAIL, ATPLite viability luminescence | cell killing (% activity), % at 4 µM or 5 µM | 0.41% of 220,000 active | AID 1443;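 active = cell killing above 50% in the first pass at 4 µM, then a duplicate retest at 5 µM averaging 50% or more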
Numbers stand for hits; n = inactive; x = no result given; ! = not active in a repeat. In the library only some 3% were active in any assay of this set; here they are far more common.

SMILES | SENP8 block-1 | SENP6 block | C8 TRAIL sens | SENP7 block | SENP8 block-2 | PPC-1+TRAIL kill
COc1ccc(NC(=O)COc2cccc3c2CCN(Cc2cccnc2)C3=O)c(OC)c1 | n | n | n | n | n | x
CCOc1cccc(C(=O)Nc2ccc3[nH]ncc3c2)c1 | n | n | 61.7 | n | n | x
C=CCOc1ccc(/C=C/C(C)=N\O)cc1 | n | 79 | 61 | 89 | 83 | n
Cc1cc(C)n2[nH]c(=O)c(N=Nc3cccc(C(F)(F)F)c3)c2n1 | 53 | n | n | n | n | n
CC1(C(=O)Nc2ccc(F)cc2F)CCN1C(=O)Cc1ccccc1 (stereo not given) | n | x | n | x | x | x
Nc1cccc(C2=Nc3cccc4cccc(c34)N2)c1 | 45.7 | x | n | x | x | n
O=C(Nc1ccc(N=Nc2ccccc2)cc1)c1ccccc1Cl | 51 | n | n | n | n | n
COc1ccc2ccccc2c1C1CC(=O)N2CN(C)CSC2=C1C#N (stereo not given) | 42.2 | n | n | n | n | n
CCCCNC(=O)C1C(c2ccc(OC)cc2)=Nc2ccccc2N1C(=O)c1ccc2ncccc2c1 (stereo not given) | n | x | n | x | x | x
Oc1ccc(C=Nc2ccccc2-c2nc3ccccc3[nH]2)c(O)c1 | n | n | n | n | n | n
CSC[C@H]1CN(c2ccccc2)C(=O)[C@@H]1CC(=O)Nc1ccc(Br)cc1 | n | x | n | x | x | x
C=CCn1c(SCC(=O)N(CC)C2CCS(=O)(=O)C2)nc2scc(-c3ccccc3)c2c1=O (stereo not given) | n | x | n | x | x | x
COc1cc2c(cc1NC(=O)c1cccc([N+](=O)[O-])c1)oc1ccccc12 | n | n | 50 | n | n | n
COC(=O)C[C@@H]1CC[C@H](NS(=O)(=O)c2cccc(F)c2)[C@@H](CO)O1 | n | x | n | x | x | x
O=C(NNC(=O)C1C2C=CC(C2)C1C(=O)O)c1cc(Cl)ccc1O (stereo not given) | n | n | n | n | n | x
O=C(NC(=S)Nc1cccnc1)c1cccs1 | n | n | n | n | n | n
O=C(Cn1ncc(Cl)c(Cl)c1=O)NC1CCCCC1 | n | n | 96 | n | n | x
O=C(Nc1ccc(NC(=O)c2cccs2)cn1)c1ccccc1 | n | 64.1 | n | 67.2 | n | n
Cc1cc(NC(=O)c2cc3n(n2)C(C(F)(F)F)CC(c2ccco2)N3)no1 (stereo not given) | n | n | 60 | n | n | n
O=C(N/N=C\c1cccc(OC(=O)c2ccco2)c1)c1ccc2c(c1)OCO2 | n | n | 86.5 | n | n | 53.4
CC1(C(=O)Nc2ccc3[nH]ncc3c2)CCN1C(=O)C1(c2ccccc2)CC1 (stereo not given) | n | x | n | x | x | x
O=C(NC1=NCCS1)c1ccc(OCC2CCCO2)cc1 (stereo not given) | n | n | n | n | n | n
CC(=O)Nc1sc(C)c(C)c1C(=O)OCC(=O)N(CC(C)C)c1c(N)n(Cc2ccccc2)c(=O)[nH]c1=O | n | n | 95 | n | n | x
Cc1ccc(S(=O)(=O)/N=C2\C=C(NS(=O)(=O)c3ccccc3)C(=O)c3ccccc32)cc1 | 73.7 | x | n | x | x | x
COc1ccc(OCC(=O)NNC(=O)c2ccccc2OCc2c(C)noc2C)cc1 | n | n | n | n | n | x
SMILES | SENP8 block-1 | SENP6 block | C8 TRAIL sens | SENP7 block | SENP8 block-2 | PPC-1+TRAIL kill
O=C(NNc1nc2c(F)cccc2s1)c1cc(=O)c2ccccc2o1 | n | 98 | n | 74 | 94 | n
O=C(Sc1cccc2cccnc12)c1ccc(F)cc1 | x | n | x | n | n | 57.9
Cc1ccc2nc(-c3ccc(NC(=O)CSc4nccc(=O)[nH]4)cc3)sc2c1 | n | 81 | n | 69 | n | n
COc1cc(/C=N/N(C)C)ccc1OC(=O)c1ccco1 | n | n | n | n | n | n
Cc1onc(C(=O)NN)c1C(=O)Nc1ncc(C(F)(F)F)cc1Cl | n | n | n | n | n | n
CC(C)(C)c1ccc(C2CC2C(=O)N/N=C\c2ccc[nH]2)cc1 (stereo not given) | n | n | 65 | n | n | n
CCOc1ccc(S(=O)(=O)N2CCCC(C(=O)NCc3ccccc3)C2)cc1 (stereo not given) | n | n | n | n | n | x
CCOc1cnn(-c2cc(Oc3ccc(C)cc3)ncn2)c(=O)c1Cl | n | n | n | n | n | n
CC(=O)c1cc(Cl)ccc1OCC(=O)Nc1cccc(S(=O)(=O)N2CCCC2)c1 | n | n | n | n | n | x
COc1cc2c(cc1OC)C(c1cc3ccccc3oc1=O)=NC(C)(C)C2 | n | n | n | n | n | n
COc1ccc(-c2cc(-c3ccc(OC)cc3)c(C#N)c(SC)n2)cc1 | n | n | n | n | n | n
CN1CCC(N2CCN(C3CN(C4CCCC4)S(=O)(=O)C3)CC2)CC1 (stereo not given) | n | x | n | x | x | x
Cc1cccc2sc(NNC(=O)c3cc(=O)c4ccccc4o3)nc12 | n | 98 | n | 89 | 96 | n
N#Cc1nc(Nc2cccc(Cl)c2)c2ncn(C3CCCC3)c2n1 | n | n | 51.8 | n | n | x
COc1ccc2cc(-c3ccon3)ccc2c1 | n | n | n | n | n | x
CCOC(=O)c1ccc(NC2=CC(=O)C(=O)c3ccccc32)cc1 | 82.2 | n | 94.0 | n | n | n
CCOC(=O)c1nn(C)c2[nH]c(=O)n(C)c(=O)c12 | n | x | n | x | x | x
Nc1ccc(Oc2ccc3nc(-c4ccccc4)c(-c4ccc([N+](=O)[O-])cc4)nc3c2)cc1 | 43.4 | n | n | n | n | n
CC(C)c1ccc2c(c1)CC[C@H]1[C@](C)(CN)CCC[C@]21C | n | x | 68.2! | x | x | x
Cc1nc(C)c(C(=O)Nc2nc3c(C)cccc3s2)o1 | n | n | n | n | n | n
COc1ccc(C2c3ccc4ccccc4c3Oc3ncn(CCCN(C)C)c(=N)c32)cc1 (stereo not given) | n | n | 58 | n | n | x
COc1cccc(/C=C2\CCC(C3CCCC3)C2=O)c1OC (stereo not given) | n | n | 49.4 | n | n | x
COc1ccc(-c2cc(-c3ccccc3)c(C#N)c(S(C)(=O)=O)n2)cc1 | n | n | 78.2 | n | n | n
O=C(CSc1ccccc1)NCCSCc1ccccc1 | n | n | n | n | n | n
COc1cc(/C=N/N=C2/C(=O)Nc3ccccc32)ccc1O | n | n | 74.2 | n | n | n
COc1ccc(Cc2nnc(N/N=C/c3ccc(O)cc3O)[nH]c2=O)cc1OC | n | n | 50.9 | n | n | n
CCOC(=O)C1=C(CC)Nc2ccccc2N=C1NC(=O)Nc1ccc(Cl)c(Cl)c1 | n | n | 55.6 | n | n | n
O=C(Nc1ccccc1)Nc1ccc(-n2ccc(C(F)(F)F)n2)cc1 | n | 71 | n | 58 | 57 | n
CCc1ccc(N2C(=O)Nc3ccccc3C2(O)C(=O)N2CCN(c3ccccn3)CC2)cc1 (stereo not given) | n | n | n | n | n | n
CC(C)(C)C(=O)NCc1ccc(C(=O)CSc2nnc3n2CCCCC3)s1 | n | x | n | x | x | x

Assay outcomes from PubChem.
